Measured values as given in the supplement of paper PMC4894684.
Counter-ions that a name gives are not always drawn. ± gives the standard deviation of the averaged measurements. Out of some 1,000 compounds screened, about 15 (2%) showed an effect of 50% or more. Only a selection was taken, and strong results are over-represented in it overall.

What follows are compounds tested on HFF (assay: uninfected host cell viability relative to vehicle control; higher = less host cell toxicity). Conditions: 5 µM; 72 h; oxygen 21 %.

`CCCCN1CCCC1CNC(=O)c1cc(C#N)c2ccccc2c1OC` (stereo not drawn) [Nafadotride] was tested. Which “uninfected host cell viability” value did it give?
Its value is 84.8 ± 2.4%.

How did the “uninfected host cell viability” value turn out when `COc1ccc(NC(=O)c2ccc(-c3ccc(-c4noc(C)n4)cc3C)cc2)cc1OCCN(C)C` was run?
Its value is 36.9 ± 27%.

Which “uninfected host cell viability” value does the source give for `N#Cc1ccccc1OCC(O)CNCCNC(=O)Nc1ccccc1` (stereo not drawn) here?
The value was 86.9 ± 1.3%.

`CN(Cc1ccccc1)C(=O)[C@H](Cc1ccc2ccccc2c1)NC(=O)[C@@H]1CCCN1C(=O)Nc1ccccc1[N+](=O)[O-]` was tested. Which “uninfected host cell viability” value did it give?
The value was 87.6 ± 1.8%.

`CC(C)[C@H](NS(=O)(=O)c1ccc(-c2ccc(Br)cc2)cc1)C(=O)O` was tested. Which “uninfected host cell viability” value did it give?
Its value is 87.2 ± 2.2%.

Which “uninfected host cell viability” value does the source give for `COC(=O)c1sccc1S(=O)(=O)Nc1ccc(Nc2ccccc2)cc1OC` here?
Its value is 77.8 ± 0.79%.

With `CC(Cc1ccccc1)(NC(=O)CN)c1ccccc1` (stereo not drawn) [Remacemide hydrochloride] as the compound, how does the “uninfected host cell viability” value read?
Its value is 85.5 ± 1.2%.

Which “uninfected host cell viability” value does the source give for `O=S(=O)(c1cccc2cnccc12)N1CCCNCC1` [Fasudil hydrochloride] here?
The value was 90.57 ± 0.53%.

For `COc1cc(CNC(=O)CCCC/C=C/C(C)C)ccc1O` [(E)-Capsaicin], which “uninfected host cell viability” value is on record?
The value was 88.13 ± 0.59%.

With `CCN(CC)CCOc1ccc(Cc2ccccc2)cc1` [DPPE fumarate] as the compound, how does the “uninfected host cell viability” value read?
Its value is 86.65 ± 0.8%.

With `C=C1C(=O)O[C@@H]2/C=C(\C)CC/C=C(\C)CC[C@@H]12` [Costunolide] as the compound, how does the “uninfected host cell viability” value read?
The value was 114 ± 2.7%.

With `Cc1cc2nc3c(=O)[nH]c(=O)nc-3n(C)c2cc1C=O` as the compound, how does the “uninfected host cell viability” value read?
Its value is 94 ± 2%.

With `COc1ccc(-c2nc(-c3ccc(-c4cccc(Cl)c4)o3)[nH]c2-c2ccc(OC)cc2)cc1` [Neurodazine] as the compound, how does the “uninfected host cell viability” value read?
Its value is 80.3 ± 5.1%.

Which “uninfected host cell viability” value does the source give for `N[C@@H](CC(=O)Nc1ccc(Oc2cc(F)c(F)cc2Br)cc1)C(=O)O` here?
Its value is 95 ± 0.96%.

Which “uninfected host cell viability” value does the source give for `O=c1ncccn1[C@@H]1O[C@H](CO)[C@@H](O)[C@H]1O` [Zebularine] here?
The value was 90.802 ± 0.032%.

`O=C(Nc1cc(C(F)(F)F)cc(C(F)(F)F)c1)c1cc(Cl)ccc1O` was tested. Which “uninfected host cell viability” value did it give?
Its value is 46.8 ± 2.5%.

With `COc1cc(Br)c(S(=O)(=O)Nc2ccc(Cl)c(O[C@@H]3CCN(C)C3)c2)cc1OC` as the compound, how does the “uninfected host cell viability” value read?
Its value is 96.9 ± 3%.

`CC1Nc2ccc(Cl)cc2S(=O)(=O)N1` (stereo not drawn) was tested. Which “uninfected host cell viability” value did it give?
The value was 95.27 ± 0.86%.

Which “uninfected host cell viability” value does the source give for `O=C1NN(C(=O)Nc2ccc(Br)cc2)[C@@H](c2ccccc2)[C@@H]1c1ccccc1` here?
Its value is 91.67 ± 0.67%.

For `C=C1/C(=C\C=C2/CCC[C@]3(C)[C@@H]([C@H](C)/C=C/[C@@H](O)C4CC4)CC[C@@H]23)C[C@@H](O)C[C@@H]1O` [Calcipotriol], which “uninfected host cell viability” value is on record?
The value was 83.9 ± 3.1%.

Which “uninfected host cell viability” value does the source give for `OC(c1ccccc1)C1CCN(CCc2ccccc2)CC1` (stereo not drawn) here?
The value was 101 ± 7.3%.

Which “uninfected host cell viability” value does the source give for `COCCOC(=O)C1=C(C)NC(C)=C(C(=O)OC/C=C/c2ccccc2)C1c1cccc([N+](=O)[O-])c1` (stereo not drawn) [Cilnidipine] here?
The value was 85.8 ± 2.8%.

`O=C(c1ccc(Nc2nccc(-c3cc4ccccc4s3)n2)cc1)N1CCC(N2CCCC2)CC1` was tested. Which “uninfected host cell viability” value did it give?
The value was 14.9 ± 0.68%.

`NC(=O)N1c2ccccc2CC(O)c2ccccc21` (stereo not drawn) [Licarbazepine] was tested. Which “uninfected host cell viability” value did it give?
The value was 86.1 ± 1.1%.

With `OC[C@H]1NC[C@@H](O)[C@@H](O)[C@@H]1O` [1-Deoxymannojirimycin hydrochloride] as the compound, how does the “uninfected host cell viability” value read?
Its value is 86.61 ± 0.073%.

With `CC[C@@H]1Cn2c(c3nc(-c4ccccc4)nc-3n(C)c2=O)N1` as the compound, how does the “uninfected host cell viability” value read?
Its value is 89.2 ± 4.1%.

Which “uninfected host cell viability” value does the source give for `Cc1c(C(=O)N(C)C2CCCCC2)sc2nc3ccc(N)cc3n12` here?
Its value is 83.6 ± 2.2%.

Which “uninfected host cell viability” value does the source give for `C1CCC2(CC1)CCNCC2` [4,4-Pentamethylenepiperidine hydrochloride] here?
Its value is 84.79 ± 0.68%.

How did the “uninfected host cell viability” value turn out when `Nc1nc2c(nc(Br)n2[C@@H]2O[C@@H]3COP(=O)(O)O[C@H]3[C@H]2O)c(=O)[nH]1` [8-Bromo-cGMP, sodium salt] was run?
The value was 89.8 ± 1.7%.

How did the “uninfected host cell viability” value turn out when `CCCCCCCCc1ccc(-c2ccc(C(=O)O)cc2)cc1` was run?
Its value is 85.5 ± 5%.

How did the “uninfected host cell viability” value turn out when `Cn1cc(C2=C(c3ccc(Cl)cc3Cl)C(=O)NC2=O)c2ccccc21` was run?
The value was 72.6 ± 4.2%.

Which “uninfected host cell viability” value does the source give for `CCOc1ccc(Nc2nc(-c3c(C)nc4ccccn34)cs2)cc1` here?
Its value is 73.8 ± 2.5%.

With `c1ccc(C(O[C@@H]2CCCN(CCc3ccc4c(c3)OCO4)C2)c2ccccc2)cc1` [Zamifenacin fumarate] as the compound, how does the “uninfected host cell viability” value read?
Its value is 90.5 ± 1%.
